Drawing on PubChem BioAssay (EPA / NIEHS), this text covers outcome and AC50 for 40 molecules.

Calls of active or inactive are those of the source. Rule for the calls: active = hit-call score of the fitted dose curve at least 0.9, where 1 is the maximum; inactive = score below 0.9.

The assay can be described thus: ATG_NRF2_ARE_CIS: Attagene CIS-FACTORIAL HepG2 Assay for human Nuclear Factor Erythroid 2 Related Factor 2 (NFR2) response to Antioxidant Response Elements (ARE) (AID 2282992). Particulars: HepG2 Attagene ARE/NRF2 reporter, transcription factor activity; actives raise or lower the signal. On the procedure:
ATG_CIS is a cell-based, multiplexed-readout assay that uses HepG2, a human liver cell line, with measurements taken at 24 hours after chemical dosing in a 24-well plate.ATG_NRF2_ARE_CIS is one of 52 assay component(s) measured or calculated from the ATG_CIS assay. It is designed to make measurements of mRNA induction, a form of inducible reporter, as detected with fluorescence intensity signals by Reverse transcription polymerase chain reaction (RT-PCR) and Capillary electrophoresis technology.Data from the assay component ATG_NRF2_ARE_CIS was analyzed into 1 assay endpoint. This assay endpoint, ATG_NRF2_ARE_CIS, was analyzed with bidirectional fitting relative to DMSO as the negative control and baseline of activity. Using a type of inducible reporter, measures of mRNA for gain or loss-of-signal activity can be used to understand the reporter gene at the transcription factor-level as they relate to the gene NFE2L2. Furthermore, this assay endpoint can be referred to as a primary readout, because this assay has produced multiple assay endpoints where this one serves a reporter gene function. To generalize the intended target to other relatable targets, this assay endpoint is annotated to the dna binding intended target family, where the subfamily is basic leucine zipper.
Human liver HepG2 cells are transiently transfected with multiple reporter transcription units (MRTUs) in 6-well plates using FuGene 6 reagent (Roche; 3 ml FuGene/1 mg DNA). The MRTU constructs are regulated by a cis-regulating element (promoter). […] A major difference between the CIS and TRANS system is that in CIS activities of endogenous TFs are measured, whereas the TRANS assay evaluates changes in activities of exogenous, chimeric NR-Gal4 proteins. […] At the end of 24 hour incubation, total RNA was isolated using TriZol reagent (Invitrogen). The isolated RNA is then reverse-transcribed using oligo(dT) primer and Mo-MLV reverse transcriptase (Invitrogen) with DNAse I (Ambion) treatment for 30 min. The one-tenth of the produced cDNA was amplified by PCR using Taq DNA polymerase (Invitrogen) and two reporter sequence-specific primers. The PCR products were fluorescently labeled by primer extension with 6-arboxyfluorescein (6-FAM) 5'-labeled reporter sequence-specific primer (2 min at 95 C, 20 s at 68 C and 10 min at 72 C) and these products were digested with 5U of HpaI (New England Biolabs) for 2h at 37 C. The fragments were purified using Qiaquick PCR columns (Qiagen), analyzed on an ABI 3130xL genetic analyzer (Applied Biosystems) with peak positions identified by using a set of X-rhodamine (ROX)-labeled MapMarker1000 molecular weight standards (BioVentures). The raw capillary electrophoresis data was processed using Attagraph software (Attagene).
Consider `Cc1c(O)cccc1O`, for which the molecule was called inactive.

For `O=S(=O)(O)c1ccc(Nc2nc(Nc3ccc(C=Cc4ccc(Nc5nc(Nc6ccc(S(=O)(=O)O)cc6)nc(N(CCO)CCO)n5)cc4S(=O)(=O)O)c(S(=O)(=O)O)c3)nc(N(CCO)CCO)n2)cc1`, the result was inactive.

Consider `CC12CCC(CC1)C(C)(C)O2`, for which the outcome was inactive.

In the case of `Cc1noc(NS(=O)(=O)c2ccc(N)cc2)c1C`, the call was inactive.

On to `CCCCCCCCCCCCCCCCCCOS(=O)(=O)O`, for which the AC50 (as a rule, the midpoint of the concentration-response curve, whichever way the signal moves) was 13.7 µM (active).

With `CCc1cccc(C)c1N(C(=O)CS(=O)(=O)O)C(C)COC` (stereo not given), the outcome was inactive.

In the case of `CCC1COC(=O)O1` (stereo not given), the molecule was classed as inactive.

`Nc1ccc(C(=O)OCCCOC(=O)c2ccc(N)cc2)cc1`: the outcome was inactive.

As for `CCOC(=O)C1=NN(c2ccc(Cl)cc2Cl)C(C)(C(=O)OCC)C1` (stereo not given), the result was inactive.

For `CC1=CCC2CC1C2(C)C` (stereo not given), the call was inactive.

Regarding `CCCC1CCCC(=O)O1` (stereo not given), the outcome was inactive.

`CCOC(=O)c1ccccc1C`: the outcome was inactive.

For the molecule `CC(C)CCOCc1ccccc1`, the result was inactive.

With `COC(OC)(C(=O)c1ccccc1)c1ccccc1`, the result was inactive.

Consider `CCC(C)C(=O)OCCc1ccccc1` (stereo not given), for which the molecule was called inactive.

For the molecule `NNS(=O)(=O)c1ccc(Oc2ccc(S(=O)(=O)NN)cc2)cc1`, the outcome was inactive.

Consider `C=CC(=O)NC(C)(C)C`, for which the concentration at half-maximal activity (AC50) was 28 µM (active).

`CC(c1cc(C(C)(C)C)cc(C(C)(C)C)c1O)c1cc(C(C)(C)C)cc(C(C)(C)C)c1O`: the result was inactive.

`CC(C)(C)NC(=O)[C@H]1CC[C@H]2[C@@H]3CC[C@H]4NC(=O)C=C[C@]4(C)[C@H]3CC[C@]12C`: the AC50 is 100 µM (active).

In the case of `Nc1nc(N)nc(-c2ccccc2)n1`, the molecule was called inactive.

For `O=C(Oc1ccccc1)c1ccccc1O`, the molecule was called inactive.

Consider `CC(C=O)c1ccccc1` (stereo not given), for which the result was inactive.

For `C1CCSC1`, the molecule was classed as inactive.

With `Oc1ccccc1Cc1ccccc1O`, the AC50 is 40.7 µM (active).

Take `CC1OC(=O)C(C)OC1=O` (stereo not given): the molecule was classed as inactive.

Take `O=C(O)C1CCC(C(=O)O)CC1` (stereo not given): the result was inactive.

For the molecule `CCCCOC(=O)C(C)CC` (stereo not given), the outcome was inactive.

With `CC(C)[N+](C)(CCOC(=O)C1c2ccccc2Oc2ccccc21)C(C)C`, the outcome was inactive.

Regarding `CCCCCCCCCCCCC`, the molecule was called inactive.

As to `CC1(C)[C@@H]2CC[C@@]1(C)C(=O)C2`, the outcome was inactive.

As to `CC(=O)OCc1ccccc1`, the molecule was called inactive.

Take `COC(C=C(C)CCC=C(C)C)OC`: the AC50 was 59.2 µM (active).

As to `CCCCCCCCCCCC(=O)OCC`, the molecule was classed as inactive.

In the case of `CC(C)(C)N`, the molecule was called inactive.

In the case of `CO[Si](CCCS)(OC)OC`, the call was inactive.

On to `Oc1ccc(/C=C/c2cc(O)cc(O)c2)cc1`, for which the AC50 is 24.6 µM (active).

For the molecule `c1ccc2sc(SSN3CCOCC3)nc2c1`, the AC50 is 48.8 µM (active).

In the case of `CCCCC1CCC(=O)O1` (stereo not given), the result was inactive.

Regarding `CCCCCCCCCCCCc1ccc(O)cc1`, the molecule was classed as inactive.

As for `C=C(C)C(=O)OCCOC(=O)C(=C)C`, the call was inactive.
